# A selection: hits, their analogues and other compounds. The true share with any hit is near 0.5%.
# AddAB inh: less growth of phage-infected E. coli with AddAB; E. coli expressing H. pylori AddAB, absorbance growth; inhibition, % at 11.9 µM; hit rate 0.29% among 330,000; AID 435030; in the data active = inhibition above about 12%;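 also: 0% = vehicle wells of infected cells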
# E coli growth-1: E. coli growth inhibition. Escherichia coli growth, OD600, 23 h; active compounds read low. AID 1053175. hit rate 0.21% among 330,000. OD600 absorbance (concentration not given with the values);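 active = OD600 absorbance below the run mean of sample wells minus 3.6 SD, in any replicate, cut at about 0.56 in these data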
# E coli growth-2: reduces bacterial viability in AddAB counter-screen | E. coli V3065 growth, OD600 absorbance, 18 h | inhibition, % at 11.9 µM | hit rate 0.27% among 330,000;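 active = inhibition above the campaign's mean inhibition across all tested compounds plus 3 SD, cut at about 9.9% in these data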;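 also: uninfected addAB+ strain grown without phage in ampicillin broth; 0% = DMSO wells and 100% = ciprofloxacin 0.95 µg/ml wells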
# Tat transport: blocks Tat-dependent protein export in E. coli; hit rate 0.036% among 340,000; inhibition, % at 10 µM; E. coli MC4100 TorA-mCherry Tat export, fluorescence; AID 488895;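 active = mean replicate inhibition at least 50% and at least half of replicates individually reaching 50%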;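 also: exported cargo escapes ClpAP degradation while cytoplasmic cargo is degraded and loses fluorescence; 0% = median of neutral control wells and 100% = median of NaSCN control wells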
# phage Ecoli inh: E. coli growth loss with phage present | growth absorbance | inhibition, % at 11.9 µM | hit rate 0.26% among 360,000; in the data active = inhibition above about 11%
# AddAB conf: confirmation screen: growth loss of phage-infected E. coli expressing H. pylori AddAB; shares compounds with AddAB inh; E. coli V3065 expressing H. pylori AddAB, T4 phage, OD; T4 phage with gene 2 nonsense mutations; inhibition, % at 11.9 µM; hit rate 64% among 880; AID 488942;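 active = mean inhibition above a set limit taken from the earlier primary screen, cut at about 13% in these data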;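 also: higher means less bacterial growth since AddAB block lets phage replicate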
# RecBCD counter: counter-screen: growth loss of RecBCD+ E. coli with mutant T4 phage; hit rate 73% among 880; inhibition, % at 11.9 µM; shares compounds with AddAB inh; AID 488955; E. coli V66 + mutant T4 phage, OD growth;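 active = mean inhibition above the mean of solvent-only control wells plus 3 SD, cut at about 4% in these data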;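 also: optical density read after an 18 h incubation at 37 °C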
# Bact viability: reduces bacterial viability, AddAB inhibitor counter-screen; inhibition, % at 11.9 µM; absorbance (AddAB counterscreen); shares compounds with AddAB inh; hit rate 35% among 880; in the data active = inhibition above about 25%
# Active calls of the source: *; x = no result given; ! = repeats disagree.
SMILES,AddAB inh,E coli growth-1,E coli growth-2,Tat transport,phage Ecoli inh,others
Oc1ccc2c3c1OC1C(O)CC[C@@]4(O)C(C2)N(CC2CCC2)CC[C@]314 (some centres not stated),x,0.691,x,x,x,
CN1C(=O)NC(=O)/C(=C/c2ccc([N+](=O)[O-])o2)C1=O,3.3,0.296*,1.6,x,2.2,
C#CC[N+]1(C)C2CCC1CC(O)C2 (configuration not stated),0.9,0.705,-0.7,-1.3,1.6,
Cn1ncnc2c(=O)n(C)c(=O)nc1-2,46.8*,0.048*,45.1*,128.5*,x,AddAB conf=73.0*;RecBCD counter=75.7*;Bact viability=78.8*
Oc1cc(Cl)c(Cl)c(Cl)c1,x,0.068*,x,-13.2,2.7,
CC1=NN(c2ccccc2)C(=O)/C1=C/c1c(O)[nH]c(=S)[nH]c1=O,-2.4,x,-0.8,-7.4,1.6,
COc1cc2c3c(c1OC)Oc1ccc(cc1)C[C@H]1c4c(cc(OC)c(OC)c4Oc4ccc(cc4)C[C@@H]3N(C)CC2)CCN1C,3.3,x,0.1,54.2*,1.0,
Cc1c2ccncc2c(C)c2c1[nH]c1ccccc12,13.3*,0.418*,13.9*,-9.7,x,AddAB conf=9.1;RecBCD counter=-0.4;Bact viability=11.0
CN1C(=O)NC(=O)/C(=C\c2ccc([N+](=O)[O-])o2)C1=O,-1.7,x,-3.7,-0.5,x,
N#CC1c2ccccc2-n2nncc2CN1Cc1cc(Cl)cc(Cl)c1 (configuration not stated),x,x,x,56.3*,3.7,
CC1C(c2ccccc2)OC(=O)N1C (configuration not stated),x,0.716,x,-11.5,2.1,
CN(C)C(=S)SSC(=S)N(C)C,-0.5,0.488*,-0.8,12.2,5.5,
COc1cc2c3c(c1OC)Oc1ccc(cc1)CC1c4c(cc(OC)c(OC)c4Oc4ccc(cc4)CC3N(C)CC2)CCN1C (configuration not stated),x,0.688,x,x,x,
O=C1CC(=O)N(c2ccc(Cl)cc2Cl)C(=O)N1,-2.9,0.676,-1.2,-4.7,1.1,
CCNC(=S)NCCC1=c2ccccc2=N/C1=C\c1c(O)n(C)c(=O)n(C)c1=O,1.0,0.68,1.7,-2.5,1.2,
CCCCCCCCCCCCCCCC[N+](C)(C)C,-1.3,0.0685*,1.6,32.2,0.7,
CC(C)CC(N(C)C)C1(c2ccc(Cl)cc2)CCC1 (configuration not stated),37.3*!,0.519*!,27.5*!,-5.6,1.8,AddAB conf=100.3*;RecBCD counter=3.3;Bact viability=67.4*
Cc1cccc(N2C(=O)NC(=O)/C(=C\c3cc(C)n(-c4sc5c(c4C#N)CCCC5)c3C)C2=O)c1C,2.3,0.69,-0.5,2.4,1.1,
Cc1ccc(C(C)C)c(OCC(=O)N2CCN(Cc3nc4cc([N+](=O)[O-])ccc4n3C)CC2)c1,2.7,0.691,0.3,-3.3,2.5,
CN(C)C1C(=O)C(C(N)=O)=C(O)C2(O)C(=O)C3=C(O)c4c(O)cccc4C(C)(O)C3CC12 (configuration not stated),85.1*,x,94.1*,146.9*,x,AddAB conf=93.7*;RecBCD counter=93.0*;Bact viability=92.1*
O=C(Cc1cccs1)N1CCC2(CC1)OCCO2,8.1,0.676,10.8*,-2.6,1.0,
CCN(C)C(C)Cc1cccc(C(F)(F)F)c1 (configuration not stated),x,x,x,x,1.1,
CC(C)(O)[C@H]1O[C@H]2CC[C@@]3(C)[C@@](O)(CC[C@H]4Cc5c([nH]c6ccccc56)[C@@]43C)C2=CC1=O,-0.8,x,1.6,x,x,
c1ccc2c(c1)[nH]c1cnccc12,4.3,0.626,2.7,8.4,4.3,
O=c1[nH]sc2cc(F)ccc12,x,0.49*,x,-19.8,-1.2,
COC1C(OC(=O)c2ccc(C)[nH]2)C(O)C(Oc2ccc3c(O)c(NC(=O)c4ccc(O)c(CC=C(C)C)c4)c(=O)oc3c2Cl)OC1(C)C (configuration not stated),3.4,0.052*,-1.3,-23.5,8.5,
Cc1ccc2cc3cc(C(=O)N4CCC5(CC4)OCCO5)oc3nc2c1,0.9,0.749,0.4,-11.5,2.0,
